How the values were obtained:
Assay in all cases: SPOT peptide array binding signal intensity (averaged, normalized) (arbitrary units (background-subtracted, floor 0; scale differs between SH3 domains)); higher = stronger binding of the SH3 domain to the peptide
AgAbp1 = target: AgAbp1
Outline: (§1)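 The binding signal is the normalized, background-subtracted spot intensity averaged over replicates; its arbitrary units differ between domains. It was obtained by incubating 10 μg/ml GST-fused SH3 domains from four yeast species overnight at 4°C in TBS-based blocking buffer on cellulose membranes with synthetic 15-mer peptides, cysteines replaced by serines, then detecting with anti-GST antibody, HRP anti-mouse secondary and luminol.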

AgBbc1 = target: AgBbc1
Outline: as §1

AgBem1-D1 = target: AgBem1-D1
Outline: as §1

AgBzz1-D1 = target: AgBzz1-D1
Outline: as §1

AgBzz1-D2 = target: AgBzz1-D2
Outline: as §1

AgCyk3 = target: AgCyk3
Outline: as §1

AgFus1 = target: AgFus1
Outline: as §1

AgHof1 = target: AgHof1
Outline: as §1

AgHse1 = target: AgHse1
Outline: as §1

AgLsb1 = target: AgLsb1
Outline: as §1

AgLsb4 = target: AgLsb4
Outline: as §1

AgMyo5 = target: AgMyo5
Outline: as §1

AgNbp2 = target: AgNbp2
Outline: as §1

AgRvs167 = target: AgRvs167
Outline: as §1

AgSho1 = target: AgSho1
Outline: as §1

AgSla1-D1-D2 = target: AgSla1-D1-D2
Outline: as §1

AgSla1-D3 = target: AgSla1-D3
Outline: as §1

CaAbp1-D1 = target: CaAbp1-D1
Outline: as §1

CaAbp1-D2 = target: CaAbp1-D2
Outline: as §1

CaBbc1 = target: CaBbc1
Outline: as §1

CaBem1-D1 = target: CaBem1-D1
Outline: as §1

CaBzz1-D1 = target: CaBzz1-D1
Outline: as §1

CaBzz1-D2 = target: CaBzz1-D2
Outline: as §1

CaCyk3 = target: CaCyk3
Outline: as §1

CaFus1 = target: CaFus1
Outline: as §1

CaHof1 = target: CaHof1
Outline: as §1

CaHse1 = target: CaHse1
Outline: as §1

CaLsb1 = target: CaLsb1
Outline: as §1

CaLsb4 = target: CaLsb4
Outline: as §1

CaMyo5 = target: CaMyo5
Outline: as §1

CaNbp2 = target: CaNbp2
Outline: as §1

CaRvs167 = target: CaRvs167
Outline: as §1

CaRvs167-3 = target: CaRvs167-3
Outline: as §1

CaSho1 = target: CaSho1
Outline: as §1

CaSla1-D1-D2 = target: CaSla1-D1-D2
Outline: as §1

CaSla1-D3 = target: CaSla1-D3
Outline: as §1

ScAbp1 = target: ScAbp1
Outline: as §1

ScBbc1 = target: ScBbc1
Outline: as §1

ScBem1-D1 = target: ScBem1-D1
Outline: as §1

ScBzz1-D1 = target: ScBzz1-D1
Outline: as §1

ScBzz1-D2 = target: ScBzz1-D2
Outline: as §1

ScCyk3 = target: ScCyk3
Outline: as §1

ScFus1 = target: ScFus1
Outline: as §1

ScHof1 = target: ScHof1
Outline: as §1

ScHse1 = target: ScHse1
Outline: as §1

ScLsb1 = target: ScLsb1
Outline: as §1

ScLsb2 = target: ScLsb2
Outline: as §1

ScLsb3 = target: ScLsb3
Outline: as §1

ScLsb4 = target: ScLsb4
Outline: as §1

ScMyo3 = target: ScMyo3
Outline: as §1

ScMyo5 = target: ScMyo5
Outline: as §1

ScNbp2 = target: ScNbp2
Outline: as §1

ScPex13 = target: ScPex13
Outline: as §1

ScRvs167 = target: ScRvs167
Outline: as §1

ScSho1 = target: ScSho1
Outline: as §1

ScSla1-D1-D2 = target: ScSla1-D1-D2
Outline: as §1

ScSla1-D3 = target: ScSla1-D3
Outline: as §1

SpAbp1-D1 = target: SpAbp1-D1
Outline: as §1

SpBbc1 = target: SpBbc1
Outline: as §1

SpBzz1-D1 = target: SpBzz1-D1
Outline: as §1

SpBzz1-D2 = target: SpBzz1-D2
Outline: as §1

SpCyk3 = target: SpCyk3
Outline: as §1

SpHof1 = target: SpHof1
Outline: as §1

SpHof1-2 = target: SpHof1-2
Outline: as §1

SpHof1-3 = target: SpHof1-3
Outline: as §1

SpHse1 = target: SpHse1
Outline: as §1

SpLsb1 = target: SpLsb1
Outline: as §1

SpLsb4 = target: SpLsb4
Outline: as §1

SpMyo1 = target: SpMyo1
Outline: as §1

SpNbp2 = target: SpNbp2
Outline: as §1

SpPex13 = target: SpPex13
Outline: as §1

SpRvs167 = target: SpRvs167
Outline: as §1

SpSla1-D1-D2 = target: SpSla1-D1-D2
Outline: as §1

SpSla1-D3 = target: SpSla1-D3
Outline: as §1

VPVAPPPPPASLGQS
SPOT peptide array binding signal intensity (AgAbp1): ≤ 0
SPOT peptide array binding signal intensity (AgBbc1): ≤ 0
SPOT peptide array binding signal intensity (AgBem1-D1): 15
SPOT peptide array binding signal intensity (AgBzz1-D1): 0.5
SPOT peptide array binding signal intensity (AgBzz1-D2): ≤ 0
SPOT peptide array binding signal intensity (AgCyk3): ≤ 0
SPOT peptide array binding signal intensity (AgFus1): ≤ 0
SPOT peptide array binding signal intensity (AgHof1): ≤ 0
SPOT peptide array binding signal intensity (AgHse1): 17
SPOT peptide array binding signal intensity (AgLsb1): 0.25
SPOT peptide array binding signal intensity (AgLsb4): ≤ 0
SPOT peptide array binding signal intensity (AgMyo5): 4.25
SPOT peptide array binding signal intensity (AgNbp2): ≤ 0
SPOT peptide array binding signal intensity (AgRvs167): 3
SPOT peptide array binding signal intensity (AgSho1): ≤ 0
SPOT peptide array binding signal intensity (AgSla1-D1-D2): 6
SPOT peptide array binding signal intensity (AgSla1-D3): 1
SPOT peptide array binding signal intensity (CaAbp1-D1): 2
SPOT peptide array binding signal intensity (CaAbp1-D2): 4
SPOT peptide array binding signal intensity (CaBbc1): 0.5
SPOT peptide array binding signal intensity (CaBem1-D1): ≤ 0
SPOT peptide array binding signal intensity (CaBzz1-D1): 89
SPOT peptide array binding signal intensity (CaBzz1-D2): 9.5
SPOT peptide array binding signal intensity (CaCyk3): ≤ 0
SPOT peptide array binding signal intensity (CaFus1): 16
SPOT peptide array binding signal intensity (CaHof1): ≤ 0
SPOT peptide array binding signal intensity (CaHse1): ≤ 0
SPOT peptide array binding signal intensity (CaLsb1): 0.75
SPOT peptide array binding signal intensity (CaLsb4): ≤ 0
SPOT peptide array binding signal intensity (CaMyo5): 13.5
SPOT peptide array binding signal intensity (CaNbp2): 17.5
SPOT peptide array binding signal intensity (CaRvs167): ≤ 0
SPOT peptide array binding signal intensity (CaRvs167-3): 1.5
SPOT peptide array binding signal intensity (CaSho1): 28
SPOT peptide array binding signal intensity (CaSla1-D1-D2): ≤ 0
SPOT peptide array binding signal intensity (CaSla1-D3): ≤ 0
SPOT peptide array binding signal intensity (ScAbp1): 0.5
SPOT peptide array binding signal intensity (ScBbc1): 2.5
SPOT peptide array binding signal intensity (ScBem1-D1): 0.5
SPOT peptide array binding signal intensity (ScBzz1-D1): 3
SPOT peptide array binding signal intensity (ScBzz1-D2): 8.5
SPOT peptide array binding signal intensity (ScCyk3): ≤ 0
SPOT peptide array binding signal intensity (ScFus1): ≤ 0
SPOT peptide array binding signal intensity (ScHof1): ≤ 0
SPOT peptide array binding signal intensity (ScHse1): 4
SPOT peptide array binding signal intensity (ScLsb1): ≤ 0
SPOT peptide array binding signal intensity (ScLsb2): ≤ 0
SPOT peptide array binding signal intensity (ScLsb3): ≤ 0
SPOT peptide array binding signal intensity (ScLsb4): 4
SPOT peptide array binding signal intensity (ScMyo3): 372
SPOT peptide array binding signal intensity (ScMyo5): 91
SPOT peptide array binding signal intensity (ScNbp2): ≤ 0
SPOT peptide array binding signal intensity (ScPex13): ≤ 0
SPOT peptide array binding signal intensity (ScRvs167): ≤ 0
SPOT peptide array binding signal intensity (ScSho1): 3
SPOT peptide array binding signal intensity (ScSla1-D1-D2): ≤ 0
SPOT peptide array binding signal intensity (ScSla1-D3): 1.5
SPOT peptide array binding signal intensity (SpAbp1-D1): ≤ 0
SPOT peptide array binding signal intensity (SpBbc1): ≤ 0
SPOT peptide array binding signal intensity (SpBzz1-D1): 237
SPOT peptide array binding signal intensity (SpBzz1-D2): 1.25
SPOT peptide array binding signal intensity (SpCyk3): ≤ 0
SPOT peptide array binding signal intensity (SpHof1): ≤ 0
SPOT peptide array binding signal intensity (SpHof1-2): ≤ 0
SPOT peptide array binding signal intensity (SpHof1-3): 0.5
SPOT peptide array binding signal intensity (SpHse1): 1
SPOT peptide array binding signal intensity (SpLsb1): ≤ 0
SPOT peptide array binding signal intensity (SpLsb4): ≤ 0
SPOT peptide array binding signal intensity (SpMyo1): 49.8
SPOT peptide array binding signal intensity (SpNbp2): 1.5
SPOT peptide array binding signal intensity (SpPex13): ≤ 0
SPOT peptide array binding signal intensity (SpRvs167): 3.33
SPOT peptide array binding signal intensity (SpSla1-D1-D2): ≤ 0
SPOT peptide array binding signal intensity (SpSla1-D3): ≤ 0

QPWTDQFEKLEKEVS
SPOT peptide array binding signal intensity (AgAbp1): ≤ 0
SPOT peptide array binding signal intensity (AgBbc1): ≤ 0
SPOT peptide array binding signal intensity (AgBem1-D1): 15
SPOT peptide array binding signal intensity (AgBzz1-D1): ≤ 0
SPOT peptide array binding signal intensity (AgBzz1-D2): 22
SPOT peptide array binding signal intensity (AgCyk3): 1.5
SPOT peptide array binding signal intensity (AgFus1): ≤ 0
SPOT peptide array binding signal intensity (AgHof1): ≤ 0
SPOT peptide array binding signal intensity (AgHse1): 26
SPOT peptide array binding signal intensity (AgLsb1): ≤ 0
SPOT peptide array binding signal intensity (AgLsb4): ≤ 0
SPOT peptide array binding signal intensity (AgMyo5): 1.5
SPOT peptide array binding signal intensity (AgNbp2): ≤ 0
SPOT peptide array binding signal intensity (AgRvs167): 0.167
SPOT peptide array binding signal intensity (AgSho1): ≤ 0
SPOT peptide array binding signal intensity (AgSla1-D1-D2): ≤ 0
SPOT peptide array binding signal intensity (AgSla1-D3): ≤ 0
SPOT peptide array binding signal intensity (CaAbp1-D1): ≤ 0
SPOT peptide array binding signal intensity (CaAbp1-D2): ≤ 0
SPOT peptide array binding signal intensity (CaBbc1): 3.5
SPOT peptide array binding signal intensity (CaBem1-D1): ≤ 0
SPOT peptide array binding signal intensity (CaBzz1-D1): ≤ 0
SPOT peptide array binding signal intensity (CaBzz1-D2): ≤ 0
SPOT peptide array binding signal intensity (CaCyk3): ≤ 0
SPOT peptide array binding signal intensity (CaFus1): ≤ 0
SPOT peptide array binding signal intensity (CaHof1): 0.5
SPOT peptide array binding signal intensity (CaHse1): ≤ 0
SPOT peptide array binding signal intensity (CaLsb1): 0.5
SPOT peptide array binding signal intensity (CaLsb4): ≤ 0
SPOT peptide array binding signal intensity (CaMyo5): ≤ 0
